# PGE2 EP2 inh: EP2 receptor (human) inhibition. P43116. C6 glioma cells expressing human EP2, cAMP TR-FRET; cells stimulated with saturating PGE2. inhibition, % at 25 µM. hit rate 0.52% among 260,000;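 active means percent inhibition above 40 after rounding to a whole number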;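 further: rat C6 glioma host cells with rolipram phosphodiesterase inhibitor present; the protocol text gives 20 µM as final concentration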
# CHT allo act: human CHT allosteric activation | Q9GZV3 | CHT-expressing cells, membrane potential dye, choline EC20; active compounds read high; LV-AA mutant CHT in HEK293 cells | B-score at 10 µM | hit rate 0.49% among 310,000 | AID 488977;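 active means initial fluorescence not abnormally high and integrated response B-score, plate-corrected, over 3 SD above library mean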
# Target sequence (Q9GZV3 whole entry, looked up): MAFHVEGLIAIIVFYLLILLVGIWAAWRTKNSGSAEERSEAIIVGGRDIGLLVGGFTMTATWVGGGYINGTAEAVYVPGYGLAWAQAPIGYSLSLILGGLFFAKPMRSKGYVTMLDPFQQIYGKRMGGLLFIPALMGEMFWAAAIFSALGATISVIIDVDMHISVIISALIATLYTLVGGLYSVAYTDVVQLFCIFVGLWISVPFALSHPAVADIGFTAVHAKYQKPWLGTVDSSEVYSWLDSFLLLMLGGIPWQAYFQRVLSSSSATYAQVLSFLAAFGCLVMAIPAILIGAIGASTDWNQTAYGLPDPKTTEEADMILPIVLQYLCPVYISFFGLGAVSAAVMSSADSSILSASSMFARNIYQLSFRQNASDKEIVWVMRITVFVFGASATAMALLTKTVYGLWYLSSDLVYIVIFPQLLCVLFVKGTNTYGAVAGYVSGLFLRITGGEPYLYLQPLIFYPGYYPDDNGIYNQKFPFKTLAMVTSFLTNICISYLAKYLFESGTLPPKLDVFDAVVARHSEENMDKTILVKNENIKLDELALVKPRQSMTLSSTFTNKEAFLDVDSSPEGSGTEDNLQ
# EP2 modulator: modulates human prostaglandin E2 receptor EP2 signaling | induction, % at 25 µM | hit rate 0.83% among 260,000 | AID 940 | EP2-expressing cells, cAMP HTRF FRET, PGE2 co-stimulation | P43116;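 active means compounds whose cAMP rise, as percent of the full-agonist control response, exceeds 60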;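 further: rat C6 glioma line stably carrying human EP2 under a CMV promoter; the protocol text gives 20 µM as final concentration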
# CHT inh: human CHT choline transport inhibition; B-score at 10 µM; CHT-expressing cells, membrane potential dye, choline response; active compounds read low; AID 488975; hit rate 0.86% among 310,000; Q9GZV3;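 active means B-score over 3 SD under the library average, and starting fluorescence ratio not unusually high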;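 further: choline stimulus applied at its EC90 after an EC20 pre-addition; B-score computed on integrated fluorescence ratio after choline addition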
# A number is an active result; n = inactive; x = not tested or not shown; ! = a repeat was not active. Only some compounds are listed: those with a hit (about 2.1% of all), similar ones and a draw of the others.
SMILES,PGE2 EP2 inh,CHT allo act,EP2 modulator,CHT inh
CCO[P@]1(=O)OC[C@@H]2O[C@H](n3cnc4c(N)ncnc43)[C@H](O)[C@H]2O1,n,x,101,x
COC(=O)c1cc2occc2n1Cc1nc(-c2ccccc2Cl)oc1C,n,n,n,n
C=C[C@@H](C1=CC(=O)C(OC)=C(OC)C1=O)c1ccccc1,120,x,n,x
COc1ccc(S(=O)(=O)N(Cc2cccs2)Cc2cc3cc4c(cc3[nH]c2=O)OCCO4)cc1,n,x,n,x
CC1(C)Oc2ccc(C(=O)NCCCc3ccc(F)cc3)cc2NC1=O,n,x,n,x
CCC1(C)CC2(CCCN(CCC(=O)c3ccccc3)C2)CCO1 (configuration not stated),81!,n,n,n
C[N+]1([C@H](CO)Cc2c[nH]c3ccccc23)Cc2ccccc2C1,50,x,n,x
CCCC(=O)N1CCN(c2ccc(NC(=O)c3cc4ccccc4o3)cc2Cl)CC1,n,n,n,-7.4
COC(=O)c1ccc(NC(=S)N2CCN(c3nc4ccccc4s3)CC2)cc1,n,x,n,x
CSc1nc2sc3c(c2c2nnnn12)CCCC3,66.1,n,n,n
COc1ccc(/C=C/C(=O)Nc2ccc(N3CCOCC3)cc2)cc1Br,n,x,n,x
O=C1c2ccccc2[C@@H]([C@H]2c3ccccc3C(=O)c3cc(Br)ccc32)c2ccc(Br)cc21,54,x,n,x
Cc1ccc2nc(/C(C#N)=C\c3ccc([N+](=O)[O-])o3)[nH]c2c1,64,n,n,n
CCc1nc(NCc2ccccc2)c(C#N)c2c1CCCC2,n,n,63.8,n
CC(=O)N1c2ccccc2C2(O)N=C(C)SC12 (configuration not stated),42,n,n,n
COC(=O)c1cc(NC(=O)COC(=O)c2ccccn2)ccc1Cl,n,x,n,x
CCCN1C/C(=C/c2ccc3c(c2)OCO3)C(=O)/C(=C/c2ccc3c(c2)OCO3)C1,n,n,n,n
Cc1[nH]c2ccccc2c1-c1cc(-c2cc(-c3c(C)[nH]c4ccccc34)nc(N)n2)nc(N)n1,42,x,n,x
COc1ccc(-c2nnc(SCC(N)=O)n2-c2cccc(C)c2C)cc1OC,n,x,n,x
O=C(CN1C(=O)NC2(CCCC2)C1=O)Nc1ccc(S(=O)(=O)N2CCOCC2)cc1,n,n,61,n
Cc1ccc2[nH]c(=O)c(CN(Cc3cccs3)Cc3nnnn3C3CCCC3)cc2c1,n,x,75.1,x
CSc1ncnc2c1ncn2CC(=O)[C@@H]1CC[C@@H]2[C@H]3CCC4=CC(=O)CC[C@@]4(C)[C@@H]3CC[C@]21C,64,x,n,x
CN1CCC[C@H]1c1cccnc1.O=C(O)c1ccccc1O.O=C([OH2+])c1ccccc1O.O=C([OH2+])c1ccccc1O.O=C([OH2+])c1ccccc1O.[Cu],40,x,n,x
O=C(CSc1nc2ccccc2cc1Cc1ccccc1)Nc1nccs1,n,x,64,x
COc1cccc(Cn2c(-c3nonc3N)nc3ccccc32)c1,n,n,64,n
SMILES,PGE2 EP2 inh,CHT allo act,EP2 modulator,CHT inh
O=C1OCCC/C1=C\c1ccc2c(c1)OCO2,n,n,82,n
Cc1[nH]nc2c1C(c1ccc(N3CCOCC3)cc1)C(C#N)=C(N)O2 (configuration not stated),n,x,n,x
COc1ccc(-c2nc3c4ccccc4ccn3c2CN2CCCCC2)cc1OC,n,n,64,n
Cc1ccc(C)n1Cc1ccccc1Cl,n,n,64.7,n
Cc1ccc(-c2n[nH]c(=O)c3ccccc23)cc1S(=O)(=O)NCCO,n,n,n,n
CCCCCCCCCC[n+]1cccc2c3ccccc3ccc21,n,x,n,x
O=[N+]([O-])c1ccc2c(c1)Cc1cc(N=Cc3ccc4c(c3)OCO4)ccc1-2,51,x,n,x
O=S(=O)(Nc1nc2ccccc2nc1Nc1ccc2c(c1)OCCO2)c1cccs1,n,n,n,-7.7
CC(=O)OC1CCC2(C)C(=CCC3C2CCC2(C)C3CC3OC4(CCC(C)CN4)C(C)C32)C1 (configuration not stated),n,x,n,x
Cc1sc2nc(C3CC3)n3c(=O)n(CC(=O)NC4CCCCC4)nc3c2c1C,x,x,n,x
COc1ccc2[nH]c(CN3CCC(O)(c4ccccc4OC)CC3)c(C)c2c1,n,x,n,x
COc1ccc(C(=O)Nc2nc(-c3cccs3)cs2)cc1,43,n,n,n
CC(C)=Cc1oc2ccc([N+](=O)[O-])cc2c1N1CC(C)OC(C)C1 (configuration not stated),n,n,62,n
O=C(CSc1nnc(-c2ccccc2F)o1)N1CCN(C(=O)c2ccco2)CC1,n,x,n,x
CCC(c1nnnn1C1CCCC1)N(Cc1ccco1)Cc1cc2cc(C)ccc2[nH]c1=O (configuration not stated),n,x,69,x
O=C(Nc1ccc(F)cc1)N(Cc1cc2cc3c(cc2[nH]c1=O)OCO3)CC1CCCO1 (configuration not stated),n,x,n,x
CCc1cc2cc3c(cc2nc1SCC(=O)NC1CCCC1)OCO3,n,x,n,x
COc1ccc2[nH]c(=O)c(CN(Cc3cccs3)S(=O)(=O)c3ccc(C(C)=O)cc3)cc2c1,66,x,n,x
CC1CCCC(C)N1C(=O)Cn1c2ccccc2n2c(SCC(=O)Nc3ccccc3)nnc12 (configuration not stated),n,x,n,x
CCCS(=O)(=O)N1CCC[C@H](Cn2nc(-c3cccs3)ccc2=O)C1,x,x,n,x
CCc1nn(CC(=O)NCC2CC2)c(=O)c2cc3sccc3n12,x,x,n,x
CCc1cc(=O)oc2c3c(cc(OCC(=O)NCCCCCC(=O)O)c12)OC(C)(C)CC3,x,n,x,n
CC(C)(C)c1ccc(S(=O)(=O)/C=C/C#N)cc1,97,x,n,x
Cc1nc2c(c(=O)[nH]1)CN(Cc1cn(C(C)C)c3ccccc13)CC2,n,x,n,x
O=C(NCC(c1ccco1)N1CCN(c2ccccc2)CC1)c1cccs1 (configuration not stated),x,n,x,n
SMILES,PGE2 EP2 inh,CHT allo act,EP2 modulator,CHT inh
CCc1nn(CC(=O)NC2CCC2)c(=O)c2cc3occc3n12,x,x,n,x
Cc1ccc2c(c1)cc(CN(Cc1ccc3c(c1)OCO3)C(=O)NCc1ccccc1)c1nnnn12,n,x,n,x
CC(=O)N(C)c1ccc(OCC(O)CN(Cc2ccco2)S(=O)(=O)c2ccc(C)cc2)cc1 (configuration not stated),n,n,n,n
Nc1c(C(=O)NCc2ccc(F)cc2)c2nc3ccccc3nc2n1CCCN1CCOCC1,n,n,n,n
O=C(Nc1cccc(NC(=O)c2cccs2)c1)c1ccc([N+](=O)[O-])o1,n,n,n,n
O=C(Cc1ccc(F)cc1)N1CCC[C@H]1Cn1nc(-c2ccc3c(c2)OCO3)ccc1=O,x,x,n,x
NCCSc1nc(-c2ccccc2)c(-c2ccccc2)o1,n,x,n,x
CCCC1CC(C)(/C(C)=N\NC(N)=S)OC1=O (configuration not stated),n,n,n,-9.3
COc1ccc(C(=O)NC(Cn2ccnc2)C(C)(C)C)cc1OC1CCN(C(C)C)CC1 (configuration not stated),x,n,x,-8.7
O=C(Nc1ccccc1)c1ccc(NCCc2ccccc2)c([N+](=O)[O-])c1,n,n,n,n
C[C@H](NCCN(C)C)[C@@H]1CC[C@@H]2[C@H]3CCc4cc(O)ccc4[C@@H]3CC[C@]21C,53,x,n,x
COc1ccc(Cc2ccc3[nH]c(=O)cc(C)c3c2)cc1S(=O)(=O)O,40,x,n,x
Cc1cc(C)c2c(c1)-c1cc(C)nn1C(c1ccc(O)c(O)c1)N2 (configuration not stated),n,x,n,x
Cc1cc(C(C)(C)C)oc1C(=O)N(CC(=O)NC1CCCC1)c1c(C)cccc1C,n,n,64,n
COc1cc(OC)cc(C(=O)Nc2ccc(-c3nc4ccccc4o3)cc2)c1,52,n,n,n
Cc1ccccc1CN1C2=NCCN2C(=O)C2=C1CCN(Cc1ccccc1)C2,49,x,n,x

# Screening results deposited in PubChem BioAssay by several laboratories.
